# Results from PubChem BioAssay AID504616 (Sanford-Burnham Center for Chemical Genomics, 2011).
# This is one part of the list. Activity calls are given as the source filed them.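 Rule for the calls: active = mean activity change at or below -40% when tested at 20 µM; inactive = the rest.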
# Assay: Rh110 fluorescence interference by putative Apaf-1 activators, confirmation, artefact control for Apaf-1 activator project, biochemical, 20 µM (AID 504616)
# Settings: quenched caspase reaction, Ex480/Em540, at 20 µM
row,SMILES,fluorescence interference (activity change)
1,CCOCCCNC(=O)c1c[nH]c2cc(C)ccc2c1=O,8.21% (inactive)
2,COc1ccc(C2CC(c3ccccc3)Nc3ncnn32)cc1 (stereo not given),-9.02% (inactive)
3,C=CC1=C(C(=O)O)N2C(=O)[C@@H](NC(=O)/C(=N\OCC(=O)O)c3csc(N)n3)[C@H]2SC1,11.7% (inactive)
4,COc1ccc(OCCCC(=O)NCCc2ccccc2)cc1,3.73% (inactive)
5,O=C(Nc1cccc(-c2nc3ccccc3[nH]2)c1)c1ccc(C(=O)Nc2cccc(-c3nc4ccccc4[nH]3)c2)cc1,7.06% (inactive)
